Test results reported in PubChem BioAssay.
Where “and” joins values, the source holds several entries; their conditions need not be identical. Equal values may be shown once. Calls of active or inactive are those of the source. Rule as the data show it, unless noted: active = inhibition above about 28%; inactive = the rest.

Columns and labels:
[1] = molecular target: Nuclear receptor coactivator 3 (Homo sapiens) (UniProt Q9Y6Q9); experiment: NCOA3 GAL4-fusion reporter inhibition – cell-based, luminescence, quadruplicate, confirmation (AID 588792;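 active = mean inhibition over 43.08%, the solvent-only control mean plus 3 SD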;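 also: 0% = DMSO treated cells and 100% = gossypol at 36 µM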); settings: HEK293 GAL4-SRC3 luciferase reporter, at 3.6 µM, active compounds read high
Sequence of Nuclear receptor coactivator 3 (Homo sapiens) (Q9Y6Q9 whole entry, looked up, the tested form may be a part): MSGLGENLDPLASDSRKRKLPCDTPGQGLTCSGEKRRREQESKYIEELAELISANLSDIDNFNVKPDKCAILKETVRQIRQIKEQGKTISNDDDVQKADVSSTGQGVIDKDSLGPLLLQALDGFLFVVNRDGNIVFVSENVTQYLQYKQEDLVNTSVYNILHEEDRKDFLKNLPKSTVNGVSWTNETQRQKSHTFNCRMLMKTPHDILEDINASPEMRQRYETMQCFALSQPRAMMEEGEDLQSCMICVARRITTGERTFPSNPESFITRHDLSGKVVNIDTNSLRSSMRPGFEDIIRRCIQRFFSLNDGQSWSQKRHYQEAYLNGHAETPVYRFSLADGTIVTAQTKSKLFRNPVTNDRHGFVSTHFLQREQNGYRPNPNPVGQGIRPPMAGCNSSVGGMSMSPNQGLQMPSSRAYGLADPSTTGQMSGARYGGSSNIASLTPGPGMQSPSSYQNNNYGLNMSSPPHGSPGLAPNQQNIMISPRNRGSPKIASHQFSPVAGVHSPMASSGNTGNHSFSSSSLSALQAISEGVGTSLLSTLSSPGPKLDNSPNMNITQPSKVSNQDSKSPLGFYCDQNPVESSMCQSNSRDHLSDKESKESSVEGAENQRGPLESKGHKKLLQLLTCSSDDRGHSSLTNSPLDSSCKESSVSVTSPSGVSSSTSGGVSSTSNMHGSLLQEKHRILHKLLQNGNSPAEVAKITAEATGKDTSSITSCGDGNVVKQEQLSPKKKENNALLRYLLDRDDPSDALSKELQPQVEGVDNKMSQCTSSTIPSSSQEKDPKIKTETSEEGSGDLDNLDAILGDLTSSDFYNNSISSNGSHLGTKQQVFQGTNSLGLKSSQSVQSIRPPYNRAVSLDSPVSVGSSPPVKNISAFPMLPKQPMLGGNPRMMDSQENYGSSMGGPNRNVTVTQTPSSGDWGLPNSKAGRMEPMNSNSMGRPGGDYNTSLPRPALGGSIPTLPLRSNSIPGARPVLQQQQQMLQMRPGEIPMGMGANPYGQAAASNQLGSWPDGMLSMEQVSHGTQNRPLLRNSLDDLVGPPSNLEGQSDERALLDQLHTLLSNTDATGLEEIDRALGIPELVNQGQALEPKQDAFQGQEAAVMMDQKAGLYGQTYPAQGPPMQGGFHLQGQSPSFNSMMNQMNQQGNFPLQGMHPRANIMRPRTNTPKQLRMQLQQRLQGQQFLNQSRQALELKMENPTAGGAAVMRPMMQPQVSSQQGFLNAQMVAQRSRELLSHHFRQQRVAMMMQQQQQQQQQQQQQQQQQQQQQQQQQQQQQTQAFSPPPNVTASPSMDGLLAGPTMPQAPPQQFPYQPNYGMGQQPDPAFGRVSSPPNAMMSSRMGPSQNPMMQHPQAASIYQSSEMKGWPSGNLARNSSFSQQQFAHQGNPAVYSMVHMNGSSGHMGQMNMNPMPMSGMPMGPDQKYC

[2] = tested on: transactivating tegument protein VP16 (Human herpesvirus 1), Gal4-VP16 luciferase reporter; experiment: repression of VP16-driven luciferase reporter – cell-based, luminescence, high throughput, counter-screen for SRC3 inhibitor project (AID 588794; in the data active = inhibition above about 30%); settings: mammalian cells, at 3.6 µM, active compounds read high
[3] = molecular target: Nuclear receptor coactivator 1 (Homo sapiens) (UniProt Q15788); experiment: NCOA1 GAL4-fusion reporter inhibition – cell-based, luminescence, quadruplicate, confirmation (AID 588820;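 active = mean inhibition above 46.68%, the untreated control wells mean plus 3 SD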;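 also: 0% = DMSO wells and 100% = gossypol 36 µM treated wells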); settings: HEK293 GAL4-SRC1 luciferase reporter, at 3.6 µM, active compounds read high
Sequence of Nuclear receptor coactivator 1 (Homo sapiens) (Q15788 whole entry, looked up, the tested form may be a part): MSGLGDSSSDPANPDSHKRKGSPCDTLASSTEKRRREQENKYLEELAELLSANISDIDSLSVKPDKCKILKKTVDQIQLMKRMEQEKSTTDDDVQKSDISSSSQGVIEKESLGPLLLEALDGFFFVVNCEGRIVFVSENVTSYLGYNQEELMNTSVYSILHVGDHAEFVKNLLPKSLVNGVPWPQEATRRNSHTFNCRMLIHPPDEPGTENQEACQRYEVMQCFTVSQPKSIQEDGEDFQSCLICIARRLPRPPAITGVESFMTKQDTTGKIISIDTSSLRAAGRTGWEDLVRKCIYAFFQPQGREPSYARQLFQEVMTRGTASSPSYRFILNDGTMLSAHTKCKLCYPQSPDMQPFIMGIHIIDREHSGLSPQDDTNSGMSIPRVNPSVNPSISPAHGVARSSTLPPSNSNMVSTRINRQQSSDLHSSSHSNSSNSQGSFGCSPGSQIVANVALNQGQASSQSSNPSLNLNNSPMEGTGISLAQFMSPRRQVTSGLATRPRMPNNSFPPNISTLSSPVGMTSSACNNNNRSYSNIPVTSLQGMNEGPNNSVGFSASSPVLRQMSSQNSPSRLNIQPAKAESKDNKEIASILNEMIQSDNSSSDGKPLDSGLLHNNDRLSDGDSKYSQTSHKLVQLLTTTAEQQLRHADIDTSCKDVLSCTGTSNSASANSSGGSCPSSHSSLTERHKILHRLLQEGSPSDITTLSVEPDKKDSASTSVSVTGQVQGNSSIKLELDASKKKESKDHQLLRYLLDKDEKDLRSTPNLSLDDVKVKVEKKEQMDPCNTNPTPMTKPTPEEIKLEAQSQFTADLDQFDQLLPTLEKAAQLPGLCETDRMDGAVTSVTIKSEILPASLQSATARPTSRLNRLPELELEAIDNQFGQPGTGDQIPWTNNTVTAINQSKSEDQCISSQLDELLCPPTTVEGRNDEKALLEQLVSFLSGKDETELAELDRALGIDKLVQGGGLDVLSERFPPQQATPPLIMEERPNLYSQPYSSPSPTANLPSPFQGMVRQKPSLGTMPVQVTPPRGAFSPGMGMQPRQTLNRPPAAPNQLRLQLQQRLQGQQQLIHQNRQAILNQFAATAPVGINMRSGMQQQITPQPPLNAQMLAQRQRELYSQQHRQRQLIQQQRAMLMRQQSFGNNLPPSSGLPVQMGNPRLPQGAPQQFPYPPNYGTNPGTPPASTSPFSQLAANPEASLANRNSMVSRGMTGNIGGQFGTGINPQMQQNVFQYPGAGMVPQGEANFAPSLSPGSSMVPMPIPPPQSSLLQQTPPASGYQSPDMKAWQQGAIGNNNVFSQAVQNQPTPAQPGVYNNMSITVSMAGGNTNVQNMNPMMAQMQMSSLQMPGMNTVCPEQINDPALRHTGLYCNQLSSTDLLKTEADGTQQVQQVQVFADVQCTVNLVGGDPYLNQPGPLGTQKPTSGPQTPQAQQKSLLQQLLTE

[4] = repression of VP16-driven luciferase reporter – cell-based, luminescence, high throughput, counter-screen for SRC1 inhibitor project (AID 588824; in the data active = inhibition above about 25%); settings: cell-based VP16 transactivation luciferase luminescence; at 3.6 µM; active compounds read high
[5] = StAR promoter reporter inhibitors, counter-screen for LRH-1 inverse agonist project, cell-based, luminescence, high throughput (AID 651611); settings: StAR promoter luciferase reporter counterscreen, at 3.6 µM, active compounds read high
[6] = molecular target: Nuclear receptor subfamily 5 group A member 2 (Homo sapiens) (UniProt O00482); experiment: NR5A2 activity suppression in reporter cells – cell-based, luminescence, confirmation (AID 651613; in the data active = inhibition above about 42%;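 also: HEK293T cells co-transfected with LRH-1 and StAR promoter luciferase reporter; 0% = vehicle wells and 100% = parental cells lacking receptor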); settings: cell-based LRH-1 luciferase reporter, inverse agonism; at 3.6 µM; active compounds read high
Sequence of Nuclear receptor subfamily 5 group A member 2 (Homo sapiens) (O00482 whole entry, looked up): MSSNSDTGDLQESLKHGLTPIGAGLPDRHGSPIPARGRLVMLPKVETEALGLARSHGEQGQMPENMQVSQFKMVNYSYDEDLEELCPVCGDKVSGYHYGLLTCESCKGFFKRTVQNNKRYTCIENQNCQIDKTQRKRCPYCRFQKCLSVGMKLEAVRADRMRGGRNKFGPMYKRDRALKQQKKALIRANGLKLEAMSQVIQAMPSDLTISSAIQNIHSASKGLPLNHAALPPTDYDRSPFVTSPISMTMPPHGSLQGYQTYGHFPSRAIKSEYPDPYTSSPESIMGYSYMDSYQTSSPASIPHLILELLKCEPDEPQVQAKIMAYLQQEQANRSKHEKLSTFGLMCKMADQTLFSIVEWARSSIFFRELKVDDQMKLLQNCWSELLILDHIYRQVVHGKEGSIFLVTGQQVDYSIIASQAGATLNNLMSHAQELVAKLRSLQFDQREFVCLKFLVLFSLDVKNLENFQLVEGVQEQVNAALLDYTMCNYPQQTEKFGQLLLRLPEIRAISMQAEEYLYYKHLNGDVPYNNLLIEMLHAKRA

[7] = molecular target: Steroidogenic factor 1 (Homo sapiens) (UniProt Q13285); experiment: inverse agonism at SF1 nuclear receptor – cell-based, luminescence, high throughput, counter-screen for LRH-1 inverse agonist project (AID 651614; in the data active = inhibition above about 44%;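 also: cells cotransfected with StAR promoter reporter and SF1 expression vector; 0% = vehicle on cells with receptor and 100% = vehicle on cells lacking receptor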); settings: cell-based SF1 luciferase reporter, at 3.6 µM, active compounds read high
Sequence of Steroidogenic factor 1 (Homo sapiens) (Q13285 whole entry, looked up, the tested form may be a part): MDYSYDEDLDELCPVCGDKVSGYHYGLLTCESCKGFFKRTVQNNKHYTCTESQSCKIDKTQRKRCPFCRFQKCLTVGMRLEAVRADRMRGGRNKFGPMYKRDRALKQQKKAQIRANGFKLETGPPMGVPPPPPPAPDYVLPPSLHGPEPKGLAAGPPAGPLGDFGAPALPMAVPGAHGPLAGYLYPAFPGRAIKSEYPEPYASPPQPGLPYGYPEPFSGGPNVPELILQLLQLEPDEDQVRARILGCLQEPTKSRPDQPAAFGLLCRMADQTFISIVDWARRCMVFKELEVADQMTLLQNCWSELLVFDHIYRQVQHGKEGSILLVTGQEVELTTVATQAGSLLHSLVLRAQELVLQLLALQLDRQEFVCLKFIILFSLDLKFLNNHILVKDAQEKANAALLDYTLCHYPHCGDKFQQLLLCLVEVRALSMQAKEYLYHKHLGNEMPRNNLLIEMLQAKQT

[8] = compounds suppressing VP16-driven luciferase signal – cell-based, luminescence, high throughput, counter-screen for LRH-1 inverse agonist project (AID 651615; in the data active = inhibition above about 33%); settings: Gal4-VP16 luciferase reporter cells, at 3.6 µM, active compounds read high

Measured: inhibition

COC(=O)c1c(NC(=O)c2cccc([N+](=O)[O-])c2)sc(C(N)=O)c1C
inactive: [1] 23.4% | [3] 18.9%
active: [2] 55.9% | [4] 47.2% | [5] 46.9% | [6] 84.6% | [7] 80.5% | [8] 69.2%

COc1ccccc1-[n+]1c(C)cc(/C=C2\Sc3ccccc3N2C)cc1C
inactive: [3] 8.54%
active: [1] 81.9% | [2] 85.2% | [4] 79.1% | [5] 38.9% | [6] 104% | [7] 83.3% | [8] 91%

CCCOC(c1ccccc1)(c1ccc(C(F)(F)F)cc1)C(Oc1nc(C)cc(C)n1)C(=O)O (stereo unspecified)
active: [1] 51.2% | [2] 67% | [3] 51.6% | [4] 68.1% | [5] 75.5% | [6] 96.3% | [7] 90.2% | [8] 75.5%

CCCCC(=O)NC(c1ccccc1Cl)c1ccc2cccnc2c1O (stereo unspecified)
inactive: [1] 26.3% | [3] 41%
active: [2] 32.7% | [4] 50.9% | [5] 74.1% | [6] 76.5% | [7] 80.8% | [8] 74.4%

CN(C)c1ccc(/C=C/c2ccc3ccccc3n2)cc1
inactive: [1] 33.3% | [2] 29% | [3] 0.35% | [4] 14.3% | [8] 29.4%
active: [5] 55.6% | [6] 59.3% | [7] 72.4%

COc1ccc(NC(=O)c2cc(-c3cc(Cl)ccc3OC)n[nH]2)cc1OC
active: [2] 51.2% | [4] 44% | [5] 38.9% | [6] 47.8% | [7] 61.2% | [8] 57.8%
inactive: [1] 27.4% | [3] 19.2%

O=C(NC(Nc1nc2ccc([N+](=O)[O-])cc2s1)(C(F)(F)F)C(F)(F)F)c1cccnc1
inactive: [3] 26.9%
active: [1] 62.8% | [2] 75.3% | [4] 75.3% | [5] 81.4% | [6] 104% | [7] 95.1% | [8] 88.7%

CC1(C)CC2CC(C)(CN2S(=O)(=O)c2ccc(C(=O)Nc3ccc(S(=O)(=O)N4CCOCC4)cc3)cc2)C1 (stereo unspecified)
active: [2] 42.4% | [4] 44.1% | [6] 53.1% | [7] 46.4% | [8] 57.8%
inactive: [1] 24.1% | [3] 4.08% | [5] 22.1%

CCN(CC)c1ccc(/C=C/c2ccc3ccc(OC)cc3[n+]2CC)cc1
inactive: [3] 42.6%
active: [1] 50.1% | [2] 74.8% | [4] 74.5% | [5] 67.8% | [6] 96.4% | [7] 90.8% | [8] 84.1%

CN(Cc1cnc2nc(N)nc(N)c2n1)c1ccc(C(=O)N[C@@H](CCC(=O)O)C(=O)O)cc1
active: [1] 66.7% | [5] 76.9% | [6] 54.9% | [7] 55.4%
inactive: [2] 12.6% | [3] 35% | [4] 8.93% | [8] 22.7%

COc1ccc(-[n+]2c(C)cc(/C=C3\Sc4ccccc4N3C)cc2C)cc1
active: [1] 74.4% | [2] 83.5% | [3] 47.5% | [4] 78.8% | [5] 74.5% | [6] 106% | [7] 90% | [8] 87.4%

Cc1ccc(-c2cn(-c3ccccc3)c3[n+]2CCCS3)cc1
inactive: [1] 1.67% | [2] 27.5% | [3] 9.91% | [4] 19.5% | [5] 24.4% and 12.1%
active: [6] 80.1% and 61.7% | [7] 61.2% and 59.6% | [8] 64.2% and 56.1%

CN(C)c1ccc(C=c2c3ccccc3n3c2cc(-c2ccccc2)[n+]3C)cc1
active: [1] 65.7% | [2] 84.2% | [3] 56.7% | [4] 88.2% | [5] 74% | [6] 109% | [7] 94.8% | [8] 93.5%

O=C(O)C1CCCN1c1nc(-c2ccc(Cl)c(Cl)c2)cc(C(F)(F)F)n1 (stereo unspecified)
active: [1] 53.8% | [2] 74.4% | [3] 48.3% | [4] 72.8% | [5] 74.5% | [6] 97.4% | [7] 91.4% | [8] 78.2%

CCOc1ccc(C(=O)Nc2cnn(Cc3ccc(Cl)c(Cl)c3)c2)cc1
active: [2] 44.1% | [4] 36.8% | [5] 39% | [6] 62.7% | [7] 60.1% | [8] 70.5%
inactive: [1] 16% | [3] 26.8%

OCC1OC(n2cnc3c(NCc4ccccc4O)ncnc32)C(O)C1O (stereo unspecified)
inactive: [3] 45.3%
active: [1] 81% | [2] 82.1% | [4] 80% | [5] 87.5% | [6] 102% | [7] 90.3% | [8] 86.1%

NC(=S)NN=Cc1cc(-c2cccc(N)c2)ccn1
active: [1] 77.3% | [2] 53% | [3] 64.1% | [4] 52.2% | [5] 75.3% | [6] 93.6% | [7] 88% | [8] 72.4%
